# Source: PubChem (Broad Institute)
# Shown is part of a subset that was picked to be rich in hits.
# IDE exosite FP = displaces the probe from the exo-site of human IDE; P14735; purified IDE, FL-6b probe fluorescence polarization; active compounds read low; z-score at 20 µM; hit rate 6.3% among 17,000; AID 1259349;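 active = z-score of -3 or lower, meaning strong loss of probe binding signal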;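 also: His-tagged human IDE residues 42-1019 made in E. coli with 30 nM FL-6b probe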
# Target sequence (P14735 42-1019 limits assumed): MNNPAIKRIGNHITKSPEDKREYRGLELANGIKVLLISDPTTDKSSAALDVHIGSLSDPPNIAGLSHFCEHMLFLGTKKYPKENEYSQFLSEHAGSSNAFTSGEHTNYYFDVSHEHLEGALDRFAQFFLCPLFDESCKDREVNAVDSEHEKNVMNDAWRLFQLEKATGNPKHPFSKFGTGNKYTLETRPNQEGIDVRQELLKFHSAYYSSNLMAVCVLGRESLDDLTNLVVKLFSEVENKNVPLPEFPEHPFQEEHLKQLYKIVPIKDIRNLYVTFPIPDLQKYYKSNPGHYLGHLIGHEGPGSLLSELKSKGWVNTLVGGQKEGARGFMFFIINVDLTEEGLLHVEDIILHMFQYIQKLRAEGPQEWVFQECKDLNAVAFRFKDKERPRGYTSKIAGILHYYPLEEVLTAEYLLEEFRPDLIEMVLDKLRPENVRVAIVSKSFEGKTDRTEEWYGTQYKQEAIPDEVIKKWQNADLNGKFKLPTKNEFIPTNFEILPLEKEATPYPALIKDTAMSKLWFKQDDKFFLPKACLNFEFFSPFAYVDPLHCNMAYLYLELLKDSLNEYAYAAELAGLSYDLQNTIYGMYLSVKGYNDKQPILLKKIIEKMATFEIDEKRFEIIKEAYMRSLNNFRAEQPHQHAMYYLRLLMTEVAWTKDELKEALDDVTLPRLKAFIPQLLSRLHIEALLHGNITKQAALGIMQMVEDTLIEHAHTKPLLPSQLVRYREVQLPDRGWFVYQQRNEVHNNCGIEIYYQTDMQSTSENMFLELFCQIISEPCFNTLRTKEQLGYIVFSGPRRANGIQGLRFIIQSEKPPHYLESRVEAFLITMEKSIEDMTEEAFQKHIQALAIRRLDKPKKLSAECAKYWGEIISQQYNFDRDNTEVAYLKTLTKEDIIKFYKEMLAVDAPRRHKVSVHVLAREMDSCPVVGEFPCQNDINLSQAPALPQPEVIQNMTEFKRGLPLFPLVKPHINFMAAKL
# The depositor's hits bear a star.
SMILES,IDE exosite FP
N#C[C@H]1[C@@H](c2ccccc2)[C@@H](CO)N1S(=O)(=O)c1ccc(-c2ccccc2)cc1,1.6
O=C(Nc1ccccc1)N1CCCCN2[C@H](CO)[C@@H](c3ccc(C#Cc4cccnc4)cc3)[C@H]2C1,2.1
N#C[C@H]1[C@@H](c2ccc(C3=CCCCC3)cc2)[C@@H](CO)N1S(=O)(=O)c1cccc(F)c1,1.6
CC(C)[C@@H]1COCc2cn(nn2)CC[C@H](Cc2ccc(-c3ccccc3)cc2)C(=O)N1,1.5
O=C(Nc1ccccc1)N1CC(=O)N2[C@@H](CO)[C@H](c3ccc(C#CC4CC4)cc3)[C@@H]2C1,-0.6
COc1ccc(-c2ccc([C@H]3[C@@H](CO)N4C(=O)CN(C(=O)c5cccnc5)C[C@H]34)cc2)cc1,-4.9*
CCN(C[C@H]1N[C@@H](CO)[C@@H]1c1ccc(C2=CCCC2)cc1)C(=O)c1ccncc1,2.4
Cc1ccc(-c2ccc([C@H]3[C@@H](CO)N4C(=O)CN(C(=O)c5ccccc5)C[C@@H]34)cc2)cc1,1.3
COc1ccc(-c2ccc([C@H]3[C@@H](CO)N4C(=O)CN(C(=O)C5CCC5)C[C@@H]34)cc2)cc1,1.7
CC(=O)N1CCCCN2[C@H](CO)[C@@H](c3ccc(-c4ccc(C)cc4)cc3)[C@H]2C1,2.7
O=S(=O)(c1ccccc1)N1CC2(C1)[C@H](c1ccccc1)[C@H](CO)N2CCC(F)(F)F,0.52
CC(C)CC#Cc1ccc([C@@H]2[C@@H](CO)N3CCCCN(C(=O)NC4CCCC4)C[C@@H]23)cc1,1.8
O=C(Nc1ccccc1F)N1CCCCN2[C@H](C1)[C@@H](c1ccc(-c3cccnc3)cc1)[C@@H]2CO,-1.4
O=C(Cc1ccccn1)N1CC2(C1)[C@H](c1ccccc1)[C@H](CO)N2C(=O)c1ccncc1,-4.5*
O=C(Cc1ccccn1)N1CC(=O)N2[C@H](CO)[C@H](c3ccc(C#CC4CCCCC4)cc3)[C@@H]2C1,-0.63
Cc1ccccc1-c1ccc([C@H]2[C@H]3CN(C(=O)Nc4cccc(F)c4)CC(=O)N3[C@H]2CO)cc1,-0.76
COc1ccc(NC(=O)N2CCCCN3[C@@H](CO)[C@H](c4ccc(-c5ccccc5F)cc4)[C@@H]3C2)cc1,-0.77
CO[C@@H]1CC[C@@H]2CCOc3ccc(C#N)cc3C(=O)N(C)C[C@@H](c3ccccc3)CC(=O)N(C)C[C@H]1O2,1.1
CCC(=O)N1CC(=O)N2[C@H](CO)[C@@H](c3ccc(C#CC(C)C)cc3)[C@H]2C1,1
Cc1ccccc1-c1ccc([C@H]2[C@H]3CN(C(=O)c4ccncc4)CC(=O)N3[C@H]2CO)cc1,0.38
O=C(NC1CCCC1)N1CCCCN2[C@H](C1)[C@H](c1ccc(-c3cncnc3)cc1)[C@@H]2CO,-0.86
COCC#Cc1ccc([C@@H]2[C@H](CO)N3CCCCN(S(=O)(=O)c4ccccc4C)C[C@@H]23)cc1,-3.1*
CC(C)[C@@H]1CCc2cnnn2COC[C@@H](Cc2ccccc2)NC1=O,-0.47
C[C@@H]1CN([C@@H](C)CO)C(=O)c2cc(-c3ccc(F)cc3)cnc2O[C@H]1CN(C)S(C)(=O)=O,0.99
CN1c2ccc(-c3ccc(C#N)cc3)cc2[C@@H]2[C@@H](CCN2S(=O)(=O)c2ccc(F)cc2)[C@@H]1CO,1.5
SMILES,IDE exosite FP
CCC(=O)N1[C@@H](CO)[C@@H](c2ccccc2)C12CN(C(=O)c1ccncc1)C2,1.1
O=C(c1cccc(F)c1)N1CC(=O)N2[C@H](CO)[C@H](c3ccc(-c4cccnc4)cc3)[C@@H]2C1,3.1
CCCC#Cc1ccc([C@@H]2[C@@H](CO)N3CCCCN(S(=O)(=O)CC)C[C@H]23)cc1,3
O=C(CC1CC1)N1CC(=O)N2[C@H](CO)[C@@H](c3ccc(C#Cc4cccc(F)c4)cc3)[C@H]2C1,-2.1
O=C(C1CCOCC1)N1CC(=O)N2[C@@H](CO)[C@H](c3ccc(/C=C/c4ccccc4)cc3)[C@@H]2C1,-4.5*
CCC(=O)N1[C@H](CN(C)C(C)=O)[C@@H](c2ccc(C3=CCCC3)cc2)[C@@H]1CO,2.5
COc1cccc(C(=O)Nc2ccc3c(c2)C(=O)N(C)[C@H]2CC[C@@H](CC(=O)NCc4ccc(F)cc4)O[C@@H]2CO3)c1,-6.2*
CO[C@@H]1CN(C)C(=O)c2ccc(NS(=O)(=O)CC(F)(F)F)cc2OC[C@H](C)N(C(=O)NC(C)C)C[C@H]1C,-0.45
C/C=C/c1ccc([C@H]2[C@H]3CN(C(=O)Cc4cccnc4)CC(=O)N3[C@H]2CO)cc1,-0.49
CN(C)CC(=O)N1CCCCN2[C@H](CO)[C@H](c3ccc(/C=C/c4ccccc4)cc3)[C@@H]2C1,-7.7*
CCCC#Cc1ccc([C@@H]2[C@@H](CO)N3C(=O)CN(S(=O)(=O)Cc4ccccc4)C[C@H]23)cc1,0.074
CN1C[C@H](O)COC[C@@H]2O[C@H](CC(=O)NC3CCCC3)CC[C@H]21,-0.43
c1cncc(-c2ccc(C3[C@H]4CNC[C@@H]3N4Cc3ccc4c(c3)OCO4)cc2)c1 (some centres not stated),3.9
COCC(=O)Nc1ccc2c(c1)C(=O)N(C)[C@@H]1CC[C@@H](CC(=O)NC3Cc4ccccc4C3)O[C@@H]1CO2,-1.8
Cc1cccc(-c2ccc([C@H]3[C@@H](CO)N4C(=O)CN(C(=O)Cc5ccccn5)C[C@@H]34)cc2)c1,-11*
C[C@H]1CN([C@@H](C)CO)C(=O)c2cccc(NS(C)(=O)=O)c2O[C@@H]1CN(C)Cc1ccc(-c2ccccc2)cc1,-1.1
CC(=O)N1[C@@H]2c3ccc(-c4cncnc4)c(=O)n3C[C@@H]2[C@@H](CO)[C@@H]1C(=O)NCc1ccccc1Cl,0.058
CCC(=O)N1[C@H](CO)[C@@H](c2ccc(/C=C/c3ccccc3)cc2)C12CN(S(C)(=O)=O)C2,-7.4*
Fc1cccc(CN2[C@@H]3CNC[C@H]2C3c2ccc(-c3ccncc3)cc2)c1 (some centres not stated),-0.99
CN(C[C@H]1[C@H](c2ccccc2)[C@@H](CO)N1CC1CC1)C(=O)c1cccc(F)c1,0.66
CCc1sc(N2[C@@H](C#N)[C@@H](c3ccccc3-c3ccc(F)cc3)[C@@H]2CO)nc1C,0.81
Cc1ccccc1-c1ccc2c(c1)O[C@H](CN(C)C(=O)Nc1ccc(C(F)(F)F)cc1)[C@H](C)CN([C@@H](C)CO)S2(=O)=O,-0.15
COCC(=O)Nc1ccc2c(c1)[C@H]1C[C@@H](CC(=O)N[C@@H](C)c3ccccc3)O[C@@H](CO)[C@H]1O2,-2
O=C(c1ccccc1)N1CC(=O)N2[C@H](C1)[C@@H](c1ccc(-c3ccccc3)cc1)[C@@H]2CO,-0.84
O=C(Nc1ccc(F)cc1)N1CC(=O)N2[C@H](CO)[C@H](c3ccc(C#Cc4ccccc4)cc3)[C@@H]2C1,-0.57
SMILES,IDE exosite FP
CO[C@@H]1CN(C)C(=O)c2ccc(NS(=O)(=O)CC(F)(F)F)cc2OC[C@@H](C)N(C(=O)NC(C)C)C[C@@H]1C,-0.67
Cc1cccc(S(=O)(=O)N2[C@@H]3CNC[C@H]2C3c2ccc(-c3ccccc3C)cc2)c1 (some centres not stated),-4*
O=C(C[C@@H]1CC[C@@H]2[C@H](COC[C@H](O)CN2S(=O)(=O)c2cccc(F)c2)O1)NCc1ccncn1,2.6
Cc1ccc(S(=O)(=O)N[C@@H]2C=C[C@H](CC(=O)NCc3ccc(Cl)c(Cl)c3)O[C@H]2CO)cc1,-0.46
C/C=C/c1ccccc1[C@@H]1[C@@H](C#N)N(C(=O)c2cccnc2)[C@@H]1CO,1.1
CC(C)C#Cc1ccc([C@H]2[C@@H](CO)N3C(=O)CN(C(=O)Cc4cccnc4)C[C@H]23)cc1,4.3
O=C([C@@H]1[C@@H](CO)[C@@H]2Cn3c(cccc3=O)[C@H]1N2)N1CCc2ccccc2C1,-0.17
